From PubChem
Shown are actives, neighbours in structure and some others; about 1.3% of the full set was active somewhere.
TRPML1 inh: inhibitors of human TRPML1 channel; 390,000 tested, 0.02% active; AID 624415; Q9GZU1; activity change, negative = inhibition, % (concentration not given with the values); TRPML1-inducible cells, Ca2+ dye fluorescence, FDSS; hits give low values; inhibition of EC80 agonist-evoked calcium signal; in the data active means activity change below about -50%; inconclusive means between about -30% and that limit;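 further: stimulus is agonist 54-4 at its EC80 concentration; on the % scale 0 is the no-effect control and ±100 the full control effect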
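Calcium fluorescence in TRPML1-DL cells induced overnight with Tet: a 110 s read after compound pin addition, then a 110 s antagonist read after challenge with 54-4 at 4 uM final (EC80).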
PKM2 activator: increases activity of human pyruvate kinase M2 | purified PKM2, Kinase-Glo ATP luminescence, activation; response scale: 0% is enzyme alone, no compound | Potency, µM (series often up to 57.5 µM), without a hit: at the highest dose activation, actives largely listed as activators | 260,000 tested, 0.34% active; further: potency means the concentration at half of the fitted maximal effect; on the % scale 0 is the no-effect control and ±100 the full control effect; nearly all actives have a fitted effect of over 55% in size
Target sequence (P14618 whole entry, looked up): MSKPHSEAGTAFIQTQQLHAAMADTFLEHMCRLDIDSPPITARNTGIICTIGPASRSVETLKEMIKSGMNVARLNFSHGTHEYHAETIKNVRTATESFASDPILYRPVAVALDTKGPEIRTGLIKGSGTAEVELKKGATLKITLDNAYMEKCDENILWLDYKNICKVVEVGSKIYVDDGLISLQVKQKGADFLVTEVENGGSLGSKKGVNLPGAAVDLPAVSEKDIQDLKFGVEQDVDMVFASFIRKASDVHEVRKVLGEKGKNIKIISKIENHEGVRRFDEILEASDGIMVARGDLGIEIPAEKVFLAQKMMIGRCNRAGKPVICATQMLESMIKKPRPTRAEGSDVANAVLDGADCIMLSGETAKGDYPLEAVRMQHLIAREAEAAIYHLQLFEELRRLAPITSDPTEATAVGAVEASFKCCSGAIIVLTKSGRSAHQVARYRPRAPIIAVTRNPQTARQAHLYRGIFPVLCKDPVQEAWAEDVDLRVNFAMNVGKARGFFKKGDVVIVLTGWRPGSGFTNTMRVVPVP
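Kinase-Glo luminescence reports ATP generated from ADP (0.1 mM) and PEP (0.5 mM) by purified hPK-M2 after 1 h at room temperature, pH 7.2 imidazole buffer; intermediate enzyme activity allows detecting inhibitors and activators.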
IL-2 act: activators of IL-2. IL-2 activation reporter assay, cell-based qHTS; stimulated with anti-CD3/CD4/CD28 beads; in transgenic mouse T cells. activation, % (series mostly up to about 46 µM). 360,000 tested, 0.065% active; in the data active means activation above about 50%; inconclusive means mostly about 30% to 49%; further: 0% is about no effect
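Screening format: compound pinned onto unstimulated transgenic mouse T cells, 60 min incubation, then anti-CD3/anti-CD4/anti-CD28 bead stimulation for 18 hours at 37 degrees C, followed by EGFP and DsRed detection.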
PTAP TSG101 blk: blocks PTAP/TSG101 interaction to inhibit HIV-1 budding. Q99816. Fluorescence polarization, FITC-PTAP peptide / Tsg101 binding. Potency, µM (titrated, usually from 115 µM), without a hit: top-dose activity change, negative = inhibition, actives largely listed as inhibitors. 340,000 tested, under 10 active; active means well fitted inhibition curve with a large enough effect in the main read-out, with a control signal flat, not every such curve was filed as active; inconclusive means small, poorly fitted or top-dose-only effect, or effect the other way, or a change in a side signal; inactive means no such curve, though single readings can be large or run the other way; further: potency means the concentration at half of the fitted maximal effect; % of control where 0% means no effect
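Tsg101 binding domain (10 uM final) was mixed with compound and a FITC-labeled PTAP peptide (50 nM final) in HEPES pH 7.5 buffer with NaCl, Tween 20, EDTA and TCEP; fluorescence polarization was read after 20 min at r.t.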
TRPML1 agonist: agonists of human TRPML1 channel. TRPML1-expressing cells, Ca2+ dye fluorescence, FDSS. 410,000 tested, 0.12% active. Q9GZU1. activation, % (concentration not given with the values); in the data active means activation above about 50%; inconclusive means mostly about 30% to 49%; further: 0% is about no effect
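Kinetic FDSS Ca2+ read in Tet-induced TRPML1-DL cells (ABD Ca8 dye plus quencher, 45-90 min RT loading): baseline, then compound, then 110 s agonist window; EC80 agonist 54-4 at 4uM final added afterwards for a 110 s antagonist window.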
BRCA1 expr act: BRCA1 expression activation; MCF7-BRCA1-FFLuc reporter, luminescence, 48 h; response scale: scaled: vehicle 0%, 10 µM genistein 100%; Potency, µM (highest dose often 46.1 µM), inactives show at the top dose activation, hits mostly activators; AID 624202; 380,000 tested, 1.1% active; further: potency means the concentration at half of the fitted maximal effect; nearly all actives have a fitted effect of over 80% in size
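48 h compound treatment of MCF7-BRCA1-FFLuc cells (phenol-red free MEM, 37 °C), then 15 min with luciferase substrate and luminescence imaging.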
Starred values were filed as active, the others as inactive; ? = inconclusive; / = no result shown. Unless noted, the call rests on the fitted dose curve; in most records, active means well fitted activation curve with a large enough effect; inconclusive means small, poorly fitted or top-dose-only effect; inactive means no such curve, though single readings can be large or run the other way.

SMILES	TRPML1 inh	PKM2 activator	IL-2 act	PTAP TSG101 blk	TRPML1 agonist	BRCA1 expr act
N#C/C(=C/c1ccc(-c2cccc([N+](=O)[O-])c2)o1)C(=O)Nc1nc(-c2cccs2)cs1	-11	/	-1	-7%	-1	-11%
Nc1cc(=O)[nH]c(=S)[nH]1	/	/	/	/	0	12%
COc1ccc(NC(=S)NC(=O)C2CCCCC2)cc1	7	3%	-4	-10%	0	7.9µM*
COC(=O)C1=C(C)N(c2ccc(C)c(C)c2)/C(=C/c2ccco2)C1=O	-10	?	71*	?	1	-25%
COc1cccc(C(=O)Nc2ccc(F)c(F)c2F)c1	7	-9%	0	-3%	0	3.5µM*
Cc1cc(C(=O)CSc2nnnn2C)c(C)n1Cc1ccco1	-12	-2%	-4	2%	0	4.5µM*
CC(=O)c1ccc(NC(=O)Cn2ncc3c(C)n(Cc4ccc(F)cc4)c(C)c3c2=O)cc1	-1	/	/	/	0	/
C=CCSc1nnc(-c2ccc([N+](=O)[O-])cc2)o1	2	-6%	-1	-11%	0	10µM*
COc1ccc(NC(=O)CSc2n[nH]c(N)n2)c([N+](=O)[O-])c1	-2	14µM*	0	0%	2	9%
O=C(Cc1ccccc1)Nc1cc2c(cc1Cl)OCCCO2	16	-1%	-2	-7%	-1	3.2µM*
CC(C)CN(CC(C)C)c1ccc(/C=C/c2nc3ccccc3s2)cc1	/	/	/	/	2	-4%
Cc1ccc(NC(=O)CCS(=O)(=O)c2cc3c4c(c2)CCN4C(=O)CC3)c(C)c1	-9	/	/	/	-1	0%
Cc1cccc(C)c1OCc1nc2ccccc2[nH]1	-13	16%	-2	-1%	-1	-3%
C=C1C=C(C)n2ncc(C(=O)Nc3cccc(C(=O)Nc4cccc(C(F)(F)F)c4)c3)c2N1	/	/	/	/	0	10%
CCc1ccc(-n2c(C)cc(/C=N/NC(=O)c3ccncc3)c2C)cc1	5	-1%	0	-4%	1	-19%
CC(C)(C)n1ncc2c(=O)n(Cc3ccc(F)c(F)c3F)cnc21	-16	/	/	/	2	/
O=C1C(Cl)=C(NCCCN2CCOCC2)C(=O)N1CCc1ccccc1	18	-9%	0	-4%	0	2%
Cc1[nH]n(C(N)=S)c(=O)c1N=Nc1ccc(Br)cc1	-1	/	-1	-4%	2	4.5µM*
O=C(NCc1cccs1)[C@@H]1CCCN1S(=O)(=O)c1ccccc1F	-7	/	0	-3%	-1	-25%
COc1ccccc1CNC(=O)CSc1nc(=O)[nH]c2c1CCCC2	3	/	/	/	-1	/
COc1ccc(C(=O)N/N=C/c2ccc(N3CCOCC3)s2)cc1OC	-2	/	0	-13%	0	-18%
CCC(=O)Nc1ccc2c(c1)ncn2-c1ccc(OC)cc1	7	5%	-3	-10%	1	80%
Cc1ccccc1NC(=O)CN1C(=O)S/C(=C\c2ccc(-c3cc(C(=O)O)ccc3C)o2)C1=O	8	?	77*	?	0	4%
Cn1c(N)c(-c2ccccc2)c2ccc([N+](=O)[O-])cc2c1=O	-3	-2%	3	24%	83*	-5%
O=CC(=O)c1ccc(Cl)cc1	/	/	/	/	0	/
SMILES	TRPML1 inh	PKM2 activator	IL-2 act	PTAP TSG101 blk	TRPML1 agonist	BRCA1 expr act
COc1ccc(Cl)cc1N=C1NC(=O)CC(C(=O)Nc2ccccc2C(F)(F)F)S1 (stereo not given)	2	/	/	/	4	-6%
COc1ccc(NC(=S)c2ccccc2)cc1	11	-7%	0	-3%	1	7.9µM*
CCC(=O)Nc1nc2cc(OC)ccc2s1	16	0%	-2	-4%	-1	?
COc1ccc(C(=O)/C=C/c2ccccc2)c(OC)c1	13	2%	-2	0%	0	-30%
COc1ccc(-c2csc(NC(=O)COC(=O)C3=COCCO3)n2)cc1	-7	/	0	1%	1	5µM*
Cc1ccc(OCC(=O)NC(=S)Nc2ccccn2)c(Br)c1	-11	-23%	-2	2%	1	11µM*
COc1ccc(C2N=C(Nc3nc4ccccc4o3)NC3=C2C(=O)CC(C)(C)C3)cc1 (stereo not given)	/	/	/	/	0	-1%
COc1ccc(NC(=O)CN2CCN(S(=O)(=O)c3ccc(Cl)cc3)CC2)cc1Cl	-1	-1%	0	-5%	0	-30%
COc1ccc(OC)c(CNc2ncnc3onc(-c4ccc(Cl)cc4)c23)c1	48	/	/	/	0	-44%
Cc1csc(SCC(=O)Nc2ccc(S(=O)(=O)N3CCCC3)cc2)n1	-6	20µM*	-2	0%	1	-1%
Cc1cccc(NC(=O)CSc2nnc(-c3ccccc3C)o2)c1	-3	-7%	2	-5%	0	13µM*
O=C(c1cc(-c2ccccc2)on1)N1CCCCCC1	26	3%	-6	-3%	0	1.8µM*
COc1ccc(Cl)cc1S(=O)(=O)Nc1ccc2[nH]c(=O)[nH]c2c1	-4	/	/	/	1	/
COC(=O)Cc1ccc(NC(=O)c2ccc(Br)o2)cc1	-12	-18%	-1	0%	-1	13µM*
CCn1c(COc2ccccc2C)nc2ccccc21	1	?	0	-2%	1	7.9µM*
Cc1cnc(NC(=O)/C=C/c2ccc(Br)o2)s1	?	-8%	-1	2%	0	0%
CC(=O)OCCn1c2nc(=O)[nH]c(=O)c-2nc2cc(C)c(C)cc21	-22	3%	0	?	117*	-13%
Cn1c(=O)oc2cc(S(=O)(=O)Nc3ccccc3)ccc21	0	2.5µM*	-2	1%	0	5%
Cc1c(C(=O)O)cccc1-c1ccc(C=O)o1	-8	-9%	0	0%	1	7.9µM*
O=C(Oc1ccc(-c2csnn2)cc1)c1cccs1	4	0%	2	-1%	-1	11%
CCOC(=O)C1CCC(CN(Cc2ccc(OC)cc2)S(=O)(=O)c2ccc(F)c(C(=O)Nc3c(C)cccc3C)c2)CC1 (stereo not given)	-9	/	/	/	1	/
O=C(O)CCN(CCC(=O)O)c1ccc(/C=C/c2ccnc3ccccc23)cc1	/	/	/	/	20	-6%
COc1ccccc1/C=N/Nc1nncc2ccccc12	10	-3%	0	0%	3	10µM*
CC(=O)c1cc(-c2ccccc2)n(CCC(=O)Nc2cc(C)cc(C)c2)c1C	38	/	/	/	2	/
COc1ccc(C2Nc3ccccc3C(=O)N2Cc2ccco2)cc1COc1ccc(F)cc1 (stereo not given)	-18	14µM*	-1	-6%	2	-54%
